SMARCA2 activ – SMARCA2 function activation, primary screen | MG213 cells, MMTV-luciferase reporter, dexamethasone, overnight | activation, % at 9.1 µM | actives 1% (n = 370,000); in the data active = activation above about 7.8%
hcDAF12 agonist – activates DAF-12 receptor from parasite H. contortus. activation, % at 6.8 µM. HEK293 hcDAF-12 lit1-tk-luc reporter, luminescence; 0% DMSO, 100% Δ7-dafachronic acid. AID 652067. actives 1.4% (n = 370,000);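 active = activation above the mean of all tested compounds plus 3 SD, cut at about 5.5% in these data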
ssDAF-12 act – activates DAF-12 receptor from parasite S. stercoralis. HEK293 ssDAF-12/GRIP1 lit1-tk-luc reporter, luminescence; % of 3 µM dafachronic acid response. AID 652126. activation, % at 6.8 µM. actives 1% (n = 370,000);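 active = activation above the mean over all tested compounds plus 3 SD, cut at about 0.9% in these data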
DAX1 inh-1 – inhibits human nuclear receptor DAX1; HEK293 Gal4-DAX1 luciferase reporter, luminescence; inhibition, % at 6.75 µM; P51843; actives 0.99% (n = 340,000); AID 504766;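 active = inhibition above the mean over all tested compounds plus 3 SD, cut at about 4.2% in these data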;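 also: inhibition shows as a rise in luminescence from relieved DAX1 repression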
Target sequence (P51843 207-470 limits assumed): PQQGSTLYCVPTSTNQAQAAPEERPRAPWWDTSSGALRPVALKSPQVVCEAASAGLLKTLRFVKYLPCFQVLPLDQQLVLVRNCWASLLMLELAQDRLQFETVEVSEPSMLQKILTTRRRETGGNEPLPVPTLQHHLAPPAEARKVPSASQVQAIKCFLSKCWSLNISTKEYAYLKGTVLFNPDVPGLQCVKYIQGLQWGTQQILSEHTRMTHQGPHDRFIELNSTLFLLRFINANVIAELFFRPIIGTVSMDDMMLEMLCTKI
DAX1 inh-2 – blocks DAX1 repression of SF-1 activated StAR promoter; HEK293T StAR-luciferase reporter, SF-1/DAX-1 repression relief; inhibition, % at 6.8 µM; actives 1.1% (n = 370,000); AID 652010;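 active = inhibition above the mean over all tested compounds plus 3 SD, cut at about 3.6% in these data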;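 also: higher inhibition means more luminescence from relief of DAX-1 repression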
hgDAF-12 ag – hgDAF-12 agonism, primary luciferase screen. HEK293 GAL4-hgDAF12 UAS-luciferase reporter, agonist luminescence; normalized to butyrate control. actives 1.8% (n = 370,000). activation, % at 6.8 µM;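 active = activation above a cutoff set at the mean of all screened compounds plus 3 SD, cut at about 10% in these data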
SMARCA2 conf – confirmation of SMARCA2 (BRM) function activators; shares compounds with SMARCA2 activ; MG213 cells, MMTV-luciferase with dexamethasone, luminescence, overnight; MG213 cells expressing E1A, Rb sequestered; DMSO wells 0%, reference activator 100%; activation, % at 9.1 µM; actives 30% (n = 3,500);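 active = activation above its plate's cutoff, the mean activation of tested wells plus 3 SD, cut at about 7.9% in these data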
VP16 Luc act – counter-screen for SMARCA2 activators: GAL4-VP16 luciferase reporter activation | shares compounds with SMARCA2 activ | HEK293 GAL4-VP16 pG5luc reporter, luciferase luminescence; scaled: DMSO wells 0%, SAHA wells 100% | activation, % at 9.1 µM | actives 41% (n = 3,500);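 active = activation above the solvent-only control well mean plus 3 SD, averaged across control plates, cut at about 5.2% in these data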
Large screens that a line does not name were inactive (follow-up assays come after a bar, where shown). In the library only some 4.8% were active in any assay of this set; here they are far more common.

COc1cccc(/C=N/Nc2nnc(C)n2N)c1OCc1ccccc1Cl	SMARCA2 activ 15.9 | SMARCA2 conf inactive | VP16 Luc act inactive
O=C(/C=C/c1ccc(-c2ccccc2)o1)c1ccccc1	SMARCA2 activ 11.8 | SMARCA2 conf 20.5 | VP16 Luc act inactive
CC1(C(=O)Nc2nc3ccccc3s2)CC1(Br)Br (configuration not stated)	SMARCA2 activ 9.0 | SMARCA2 conf inactive | VP16 Luc act 5.2
O=C(Oc1c(CN2CCOCC2)cc(Cl)c2cccnc12)c1ccccc1Cl	SMARCA2 activ 19.4 | SMARCA2 conf inactive | VP16 Luc act inactive
O=C1CCC/C(=N/NC(=O)C2CCN(S(=O)(=O)c3cccs3)CC2)C1	SMARCA2 activ 8.7 | SMARCA2 conf inactive | VP16 Luc act inactive
COc1cc(Nc2c3ccccc3nc3ccccc23)cc(OC)c1OC	SMARCA2 activ 8.2, hcDAF12 agonist 5.7 | SMARCA2 conf 30.5 | VP16 Luc act inactive
O=c1oc(CCO)cc2ccccc12	none
CC(C)CCN(C(=O)c1ccccn1)c1c(N)n(Cc2ccccc2)c(=O)[nH]c1=O	SMARCA2 activ 8.3 | SMARCA2 conf inactive | VP16 Luc act inactive
CNS(=O)(=O)c1ccc(NC(=S)Nc2ccc3c(c2)OCO3)cc1	SMARCA2 activ 9.0, hgDAF-12 ag 11.5 | SMARCA2 conf inactive | VP16 Luc act inactive
CC(=O)N[C@@H]1C[C@@H]2O[C@H](CO)CC[C@@H]2O[C@@H]1CCc1ccc(C#CC2(O)CCCC2)cc1	none (no result: DAX1 inh-1)
CCOC1=C2[C@@H](CN(S(=O)(=O)c3ccc(C)cc3)[C@H]2c2cccc3ccccc23)[C@H]2C(=O)N(C3CCCCC3)C(=O)[C@H]2C1	SMARCA2 activ 10 (no result: DAX1 inh-1) | SMARCA2 conf inactive | VP16 Luc act inactive
Cc1[nH]n(C(N)=S)c(=O)c1N=Nc1ccc(S(=O)(=O)N2CCCCCC2)cc1	none
COCCN(C(=O)Cc1cccs1)c1nnc(-c2cccnc2)s1	none
O=C(NCC1(c2ccccc2)CCOCC1)c1ccc(Br)o1	none
COc1ccc(Cl)cc1C(=O)NNC(=O)c1cccs1	SMARCA2 activ 12 | SMARCA2 conf inactive | VP16 Luc act inactive
Cc1nc(CNS(=O)(=O)c2ccc(F)cc2)cs1	SMARCA2 activ 8.4 | SMARCA2 conf inactive | VP16 Luc act inactive
N#Cc1c(NC(=S)NC(=O)c2ccccc2)sc2c1CCCC2	none
O=C(NNC1CC(=O)N(c2ccc3c(c2)OCCO3)C1=O)c1ccccc1 (configuration not stated)	SMARCA2 activ 8.6 | SMARCA2 conf inactive | VP16 Luc act inactive
COc1cccc(C(=O)Nc2ccc(C(=O)O)cc2)c1	none
CC(=O)Oc1oc(-c2ccccc2)nc1/C=N/c1ccccn1	SMARCA2 activ 8.1, DAX1 inh-1 5.1 | SMARCA2 conf inactive | VP16 Luc act 8.1
COC(=O)[C@H](CC(C)C)N(CCc1cn(Cc2ccccc2)nn1)S(=O)(=O)c1ccc(F)cc1Br	none (no result: DAX1 inh-1)
COc1cccc(-c2nnc3sc(-c4ccccn4)nn23)c1	none
CCOc1cc(C2NN=C(c3ccccc3)S2)ccc1OCc1ccc(F)cc1 (configuration not stated)	SMARCA2 activ 14, ssDAF-12 act 1.1, hgDAF-12 ag 12 | SMARCA2 conf inactive | VP16 Luc act 9.3
Cc1c(Cl)cccc1NC(CC(=O)c1ccccc1)C(=O)OCC(=O)c1cccs1 (configuration not stated)	none
CC(/C=N/NC(=O)c1cccs1)=C\c1ccco1	SMARCA2 activ 9.2, hgDAF-12 ag 12.3 | SMARCA2 conf 9.3 | VP16 Luc act 11.6
COc1ncnc2c1oc1ccccc12	SMARCA2 activ 11.6 | SMARCA2 conf 13.4 | VP16 Luc act 6.0
CCN(c1cc(C)cc(C)c1)S(=O)(=O)c1nnc(NC(=O)c2ccco2)s1	none
O=C(OCC(=O)N1CCCC1=O)c1nc(Cl)c(Cl)c(Cl)c1Cl	SMARCA2 activ 34 | SMARCA2 conf inactive | VP16 Luc act inactive
Cc1ccc(-n2c(SCc3cccc(F)c3)nc3sc4c(c3c2=O)CCCC4)cc1	none (no result: DAX1 inh-1)
COc1ccccc1-c1nc(=S)c(C(C)=O)c(C)[nH]1	SMARCA2 activ 12 (no result: DAX1 inh-1) | SMARCA2 conf inactive | VP16 Luc act inactive
COc1ccc(OC)c(CN2C(=O)COc3ccccc3C2c2nnnn2C2CCCC2)c1 (configuration not stated)	none (no result: DAX1 inh-1)
CCOc1cc(/C=N/Nc2cccc(C(=O)O)c2)ccc1OC(=O)c1ccccc1	SMARCA2 activ 11, ssDAF-12 act 1.1 | SMARCA2 conf inactive | VP16 Luc act 18
O=C(Nc1ccc2c(c1)OCO2)NC1CCCCN(Cc2cccc(Cl)c2)C1=O (configuration not stated)	none (no result: DAX1 inh-1)
Cc1cccc(NC(=O)CSc2nnc(-c3cccnc3)n2Cc2ccco2)c1C	none (no result: DAX1 inh-1)
Cc1cc(C)cc(NC(=O)/C=C/c2ccc([N+](=O)[O-])s2)c1	SMARCA2 activ 8.8 | SMARCA2 conf inactive | VP16 Luc act inactive
Cc1ccc(C2CC(=O)C=C(Nc3ccc(Cl)cc3)C2)cc1 (configuration not stated)	SMARCA2 activ 9.9 | SMARCA2 conf inactive | VP16 Luc act inactive
c1cncc(CNc2nc(N3CCOCC3)nc(N3CCOCC3)n2)c1	none
O=C(Nc1cccc2nsnc12)c1ccc2c(c1)OCCO2	SMARCA2 activ 8.8, hcDAF12 agonist 5.6 | SMARCA2 conf inactive | VP16 Luc act 9.7
COc1cc(C(=O)NCCC2=CCCCC2)cc(OC)c1OC	none
COc1cccc(N=Nc2ccc3ccccc3c2O)c1	SMARCA2 activ 8.0, ssDAF-12 act 1.6 | SMARCA2 conf inactive | VP16 Luc act 5.6
CCOC(=O)N1C(=O)C[C@](Sc2ccc(OC)cc2)(C(=O)N2CCN(c3ncccn3)CC2)[C@H]1c1ccc(OC)cc1	none (no result: DAX1 inh-1)
c1ccc2oc(C3=NNC(=NC4CC4)SC3)cc2c1	SMARCA2 activ 9.5, hcDAF12 agonist 6.8 | SMARCA2 conf inactive | VP16 Luc act 6.5
CSCCCNC(=O)c1oc(=O)c2ccccc2c1-c1ccc(C)cc1	none (no result: DAX1 inh-1)
COc1ccc2c(c1)CN1C(=O)N(C3CCCC3)S(=O)(=O)CC21 (configuration not stated)	none (no result: DAX1 inh-1)

Bioassay records (PubChem BioAssay)
